Test [1] relates to turtle Androgen Receptor (AR), gene 101947425. In words: ATG_trAR_XSP1: Attagene TRANS-FACTORIAL Multi-Species (XSP1) HepG2 Assay for turtle Androgen Receptor (AR) (AID 2283786). A digest of the protocol:
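Partial androgen stimulation is provided by 3 nM 6-alpha-fluorotestosterone in a multi-species trans-factorial panel expressing a turtle AR–GAL4 fusion in HepG2. After 24 h, reporter mRNA is measured by RT-PCR and capillary electrophoresis and fitted upward against DMSO.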

The target in test [2] is GAL4 Transcription Factor (Internal Marker), GAL4 (gene 855828) (UniProt P04386). The test can be described thus: ATG_GAL4_XSP1: Attagene TRANS-FACTORIAL Multi-Species (XSP1) HepG2 Assay for GAL4 Transcription Factor (Internal Marker) (AID 2283789). In short, it runs like this:
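This background-control endpoint measures GAL4-driven reporter mRNA via RT-PCR and capillary electrophoresis of labelled fragments. Transiently transfected HepG2 cells were treated 24 h, with 3 nM 6-alpha-fluorotestosterone included, and gain-of-signal was fitted against DMSO.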

Test [3] is described as follows: ATG_M_06_XSP1: Attagene TRANS-FACTORIAL Multi-Species (XSP1) HepG2 Assay for M06 Transcription Factor (Internal Marker) (AID 2283790). A digest of the protocol:
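This background-control readout tracks M06 reporter mRNA, measured by RT-PCR and capillary electrophoresis. HepG2 cells transiently carrying the GAL4-UAS reporter panel were dosed for 24 h with 3 nM 6-alpha-fluorotestosterone added for partial AR stimulation; increases were scored relative to DMSO.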

A short description of test [4]: ATG_M_61_XSP1: Attagene TRANS-FACTORIAL Multi-Species (XSP1) HepG2 Assay for M61 Transcription Factor (Internal Marker) (AID 2283797). A digest of the protocol:
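Background-control readout: reporter transcripts measured by RT-PCR and capillary electrophoresis 24 h after dosing transiently transfected HepG2 multi-reporter cells, with 3 nM 6-alpha-fluorotestosterone present. Fitted in the positive direction relative to DMSO.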

The nature of test [5]: ATG_M_19_XSP1: Attagene TRANS-FACTORIAL Multi-Species (XSP1) HepG2 Assay for M19 Transcription Factor (Internal Marker) (AID 2283798). In short, it runs like this: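 Readout is reporter mRNA induction quantified via RT-PCR, 6-FAM labeling, HpaI digestion and capillary electrophoresis, fitted in the positive direction versus DMSO baseline. Transfected HepG2 cells exposed 24 h, medium including 3 nM 6-alpha-fluorotestosterone.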

The nature of test [6]: ATG_M_32_XSP1: Attagene TRANS-FACTORIAL Multi-Species (XSP1) HepG2 Assay for M32 Transcription Factor (Internal Marker) (AID 2283799). A digest of the protocol:
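Reporter transcripts from the M32 internal-control unit measured by RT-PCR, FAM labelling, HpaI digestion and capillary electrophoresis after 24 h compound exposure of transfected HepG2, 3 nM 6-alpha-fluorotestosterone included; DMSO baseline, positive-direction fit.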

Test [7] concerns the target mouse Peroxisome Proliferator-activated Receptor gamma (PPARg), Pparg (gene 19016) (UniProt P37238). In words: ATG_mPPARg_XSP1: Attagene TRANS-FACTORIAL Multi-Species (XSP1) HepG2 Assay for mouse Peroxisome Proliferator-activated Receptor gamma (PPARg) (AID 2283802). A digest of the protocol:
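Readout is reporter mRNA induction, measured by RT-PCR with 6-FAM labelling, HpaI digestion and capillary electrophoresis, 24 h post-dose relative to DMSO. Transient multi-reporter transfection of human HepG2 with mouse PPARg–GAL4 fusion; 3 nM 6-alpha-fluorotestosterone included.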

The target of test [8] is Nuclear receptor subfamily 1 group I member 2 (Mus musculus) (UniProt O54915). The test can be described thus: ATG_mPXR_XSP1: Attagene TRANS-FACTORIAL Multi-Species (XSP1) HepG2 Assay for mouse Pregnane X Receptor (PXR) (AID 2283803). In short, it runs like this:
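Transiently transfected HepG2 cells expressing a receptor-Gal4 chimera drive a GAL4-UAS reporter; 3 nM 6-alpha-fluorotestosterone included. Reporter mRNA read 24 h post-dose by RT-PCR and capillary electrophoresis; gain of signal relative to DMSO.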

Test [9] deals with human Thyroid hormone Receptor alpha (TRa), THRA (gene 7067) (UniProt P10827). The test can be described thus: ATG_hTRa_XSP1: Attagene TRANS-FACTORIAL Multi-Species (XSP1) HepG2 Assay for human Thyroid hormone Receptor alpha (TRa) (AID 2283805). In short, it runs like this: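 Reporter transcripts from the human TRa-Gal4 TRANS unit quantified by RT-PCR, fluorescent labeling and capillary electrophoresis after 24 hours of chemical exposure in transfected HepG2 cells; medium contains 3 nM 6-alpha-fluorotestosterone. Positive direction fit against DMSO.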
Sequence of human Thyroid hormone Receptor alpha (TRa), THRA (gene 7067) (P10827 whole entry, looked up, the tested form may be a part): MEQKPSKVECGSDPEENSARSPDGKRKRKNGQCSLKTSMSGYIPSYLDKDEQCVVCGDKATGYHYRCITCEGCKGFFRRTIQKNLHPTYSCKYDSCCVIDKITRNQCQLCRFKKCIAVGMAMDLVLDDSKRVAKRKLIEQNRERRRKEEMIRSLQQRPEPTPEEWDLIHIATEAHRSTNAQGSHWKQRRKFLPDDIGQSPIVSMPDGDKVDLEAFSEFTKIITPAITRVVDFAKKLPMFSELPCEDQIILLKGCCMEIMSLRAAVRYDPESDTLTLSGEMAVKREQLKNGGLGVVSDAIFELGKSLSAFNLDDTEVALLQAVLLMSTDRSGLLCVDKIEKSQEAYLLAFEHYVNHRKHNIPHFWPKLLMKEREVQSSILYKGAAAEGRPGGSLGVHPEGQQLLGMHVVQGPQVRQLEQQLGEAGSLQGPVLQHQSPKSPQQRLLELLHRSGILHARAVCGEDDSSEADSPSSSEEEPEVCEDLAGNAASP

Test [10] deals with zebrafish Thyroid Hormone Receptor alpha (TRa), thraa (gene 30670) (UniProt Q98867). In words: ATG_zfTRa_XSP1: Attagene TRANS-FACTORIAL Multi-Species (XSP1) HepG2 Assay for zebrafish Thyroid Hormone Receptor alpha (TRa) (AID 2283807). A digest of the protocol: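 Reporter transcripts driven by a chimeric zebrafish TRa–Gal4 protein were measured by RT-PCR with fluorescent labelling and capillary electrophoresis. These came from transiently transfected HepG2 cells after 24 h chemical exposure, with 3 nM 6-alpha-fluorotestosterone added; baseline was DMSO.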
Sequence of zebrafish Thyroid Hormone Receptor alpha (TRa), thraa (gene 30670) (Q98867 whole entry, looked up, the tested form may be a part): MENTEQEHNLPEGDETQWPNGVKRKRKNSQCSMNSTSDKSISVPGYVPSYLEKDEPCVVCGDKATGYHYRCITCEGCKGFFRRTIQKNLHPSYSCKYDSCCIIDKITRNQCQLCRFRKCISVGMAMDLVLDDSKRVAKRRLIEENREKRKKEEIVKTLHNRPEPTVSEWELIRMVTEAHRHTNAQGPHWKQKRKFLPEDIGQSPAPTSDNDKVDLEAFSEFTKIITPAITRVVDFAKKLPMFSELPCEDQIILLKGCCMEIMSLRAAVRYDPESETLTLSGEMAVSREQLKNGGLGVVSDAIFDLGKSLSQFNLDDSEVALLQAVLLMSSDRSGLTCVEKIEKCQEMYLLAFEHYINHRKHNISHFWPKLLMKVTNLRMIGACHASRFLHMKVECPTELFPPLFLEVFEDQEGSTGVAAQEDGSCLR

Test [11] deals with human Thyroid hormone Receptor beta (TRb), THRB (gene 7068) (UniProt P10828). In words: ATG_hTRb_XSP1: Attagene TRANS-FACTORIAL Multi-Species (XSP1) HepG2 Assay for human Thyroid hormone Receptor beta (TRb) (AID 2283808). In short, it runs like this:
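Readout is reporter mRNA induction measured by RT-PCR, fluorescent labelling and capillary electrophoresis, fitted upward relative to DMSO. Transiently transfected human HepG2 cells expressing NR-Gal4 chimeras were dosed for 24 h, medium containing 3 nM 6-alpha-fluorotestosterone.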

The target of test [12] is zebrafish Thyroid Hormone Receptor beta (TRb), thrb (gene 30607) (UniProt Q9PVE4). The test can be described thus: ATG_zfTRb_XSP1: Attagene TRANS-FACTORIAL Multi-Species (XSP1) HepG2 Assay for zebrafish Thyroid Hormone Receptor beta (TRb) (AID 2283809). A digest of the protocol:
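HepG2 cells transiently transfected with multiplexed GAL4-UAS reporter units expressing chimeric zebrafish TRb–Gal4. Dosed 24 h with 3 nM 6-alpha-fluorotestosterone present; reporter mRNA measured by RT-PCR, HpaI digestion and capillary electrophoresis; gain of signal versus DMSO.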

The nature of test [13]: ATG_M_06_XSP2: Attagene TRANS-FACTORIAL Multi-Species (XSP2) HepG2 Assay for M06 Transcription Factor (Internal Marker) (AID 2283811).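 Also: hits are increases in signal above the DMSO baseline.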 In short, it runs like this: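 Internal-marker reporter transcript, quantified by RT-PCR, 6-FAM labelling, HpaI digestion and capillary electrophoresis, 24 hours after dosing transfected HepG2 cells with 3 nM 6-alpha-fluorotestosterone and 1.5 nM norgestrel present; DMSO baseline.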

The subject of test [14] is turtle Estrogen Receptor (ERa), gene 101933533. In words: ATG_trERa_XSP2: Attagene TRANS-FACTORIAL Multi-Species (XSP2) HepG2 Assay for turtle Estrogen Receptor (ERa) (AID 2283812).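 Also: actives raise reporter signal above DMSO so AC50 reflects agonist activity.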 In short, it runs like this:
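Readout is reporter mRNA quantified by RT-PCR with capillary electrophoresis after 24 h compound exposure, increase relative to DMSO. Uses transiently transfected human HepG2 liver cells carrying a chimeric turtle ERa-Gal4 receptor driving GAL4-UAS reporters.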

Test [15] deals with GAL4 Transcription Factor (Internal Marker), GAL4 (gene 855828) (UniProt P04386). The test can be described thus: ATG_GAL4_XSP2: Attagene TRANS-FACTORIAL Multi-Species (XSP2) HepG2 Assay for GAL4 Transcription Factor (Internal Marker) (AID 2283814).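 Also: GAL4 reporter mRNA background control in MRTU transfected cells not a receptor target.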 In short, it runs like this:
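Background-control readout: gain-of-signal fitted against DMSO. After 24 h exposure of transfected HepG2 (MRTU, GAL4-UAS reporters; 3 nM 6-alpha-fluorotestosterone, 1.5 nM norgestrel present), transcripts quantified by RT-PCR and capillary electrophoresis fluorescence.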

In test [16] the target is zebrafish Estrogen Receptor (ER1), esr1 (gene 259252) (UniProt P57717). The test can be described thus: ATG_zfER1_XSP2: Attagene TRANS-FACTORIAL Multi-Species (XSP2) HepG2 Assay for zebrafish Estrogen Receptor (ER1) (AID 2283816). In short, it runs like this: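 After 24 h compound exposure, RNA from transfected HepG2 cells was reverse-transcribed and reporter transcripts resolved by capillary electrophoresis. The TRANS format reads exogenous zebrafish ER1-Gal4 chimera activity on GAL4-UAS elements; gain of signal against DMSO.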
Sequence of zebrafish Estrogen Receptor (ER1), esr1 (gene 259252) (P57717 whole entry, looked up, the tested form may be a part): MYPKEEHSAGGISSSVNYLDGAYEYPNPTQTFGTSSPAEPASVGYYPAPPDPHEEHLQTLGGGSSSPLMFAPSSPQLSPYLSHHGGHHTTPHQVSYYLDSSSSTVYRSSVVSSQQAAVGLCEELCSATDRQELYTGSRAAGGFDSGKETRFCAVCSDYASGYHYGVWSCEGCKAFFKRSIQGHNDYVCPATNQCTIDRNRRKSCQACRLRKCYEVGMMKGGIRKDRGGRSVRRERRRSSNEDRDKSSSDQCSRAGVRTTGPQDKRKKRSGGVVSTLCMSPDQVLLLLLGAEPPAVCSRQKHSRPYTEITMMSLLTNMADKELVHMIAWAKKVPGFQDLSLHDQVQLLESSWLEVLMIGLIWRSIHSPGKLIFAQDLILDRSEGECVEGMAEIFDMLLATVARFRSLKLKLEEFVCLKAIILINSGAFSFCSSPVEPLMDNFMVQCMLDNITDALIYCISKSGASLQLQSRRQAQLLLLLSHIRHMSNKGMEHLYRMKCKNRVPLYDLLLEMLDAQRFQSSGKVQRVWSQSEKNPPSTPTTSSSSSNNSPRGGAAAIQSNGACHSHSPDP

The target in test [17] is frog Thyroid hormone Receptor alpha (TRa), thra-a (gene 397942) (UniProt P15204). In words: ATG_frTRa_XSP1: Attagene TRANS-FACTORIAL Multi-Species (XSP1) HepG2 Assay for frog Thyroid hormone Receptor alpha (TRa) (AID 2283804). A digest of the protocol: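 Reporter transcript induction, measured by RT-PCR with 6-FAM labelling and capillary electrophoresis, 24 hr after dosing transiently transfected HepG2 cells expressing a frog TRa-GAL4 fusion; medium contained 3 nM 6-alpha-fluorotestosterone; increase over DMSO scored.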
Sequence of frog Thyroid hormone Receptor alpha (TRa), thra-a (gene 397942) (P15204 whole entry, looked up, the tested form may be a part): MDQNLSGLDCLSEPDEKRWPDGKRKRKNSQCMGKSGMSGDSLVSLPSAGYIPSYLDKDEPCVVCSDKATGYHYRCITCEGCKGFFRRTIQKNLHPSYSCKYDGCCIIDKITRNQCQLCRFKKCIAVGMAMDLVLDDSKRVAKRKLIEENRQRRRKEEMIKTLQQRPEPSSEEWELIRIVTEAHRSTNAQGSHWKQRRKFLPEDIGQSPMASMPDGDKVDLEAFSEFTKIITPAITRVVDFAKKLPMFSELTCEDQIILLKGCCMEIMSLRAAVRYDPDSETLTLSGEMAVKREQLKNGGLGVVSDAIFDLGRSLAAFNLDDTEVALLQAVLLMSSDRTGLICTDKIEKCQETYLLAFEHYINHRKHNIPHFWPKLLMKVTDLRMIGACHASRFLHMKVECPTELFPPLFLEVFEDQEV

Test [18] in a line: ATG_XTT_Cytotoxicity_XSP1: Cytotoxicity Assessment in the Attagene TRANS-FACTORIAL Multi-Species (XSP1) HepG2 Assay (AID 2283810). In short, it runs like this: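 XTT viability readout taken at 24 hours post-dosing in HepG2 liver cells co-treated with 3 nM 6-alpha-fluorotestosterone. Signal loss relative to DMSO controls reflects cytotoxicity.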

Each structure is given as a SMILES string. Inconclusive results are not listed. Calls of active or inactive are those of the source. The calls were made as follows: active = hit-call score of the fitted dose curve at least 0.9, where 1 is the maximum; inconclusive = response in the unintended direction; inactive = score below 0.9.

Sequence of GAL4 Transcription Factor (Internal Marker), GAL4 (gene 855828) (P04386 whole entry, looked up, the tested form may be a part): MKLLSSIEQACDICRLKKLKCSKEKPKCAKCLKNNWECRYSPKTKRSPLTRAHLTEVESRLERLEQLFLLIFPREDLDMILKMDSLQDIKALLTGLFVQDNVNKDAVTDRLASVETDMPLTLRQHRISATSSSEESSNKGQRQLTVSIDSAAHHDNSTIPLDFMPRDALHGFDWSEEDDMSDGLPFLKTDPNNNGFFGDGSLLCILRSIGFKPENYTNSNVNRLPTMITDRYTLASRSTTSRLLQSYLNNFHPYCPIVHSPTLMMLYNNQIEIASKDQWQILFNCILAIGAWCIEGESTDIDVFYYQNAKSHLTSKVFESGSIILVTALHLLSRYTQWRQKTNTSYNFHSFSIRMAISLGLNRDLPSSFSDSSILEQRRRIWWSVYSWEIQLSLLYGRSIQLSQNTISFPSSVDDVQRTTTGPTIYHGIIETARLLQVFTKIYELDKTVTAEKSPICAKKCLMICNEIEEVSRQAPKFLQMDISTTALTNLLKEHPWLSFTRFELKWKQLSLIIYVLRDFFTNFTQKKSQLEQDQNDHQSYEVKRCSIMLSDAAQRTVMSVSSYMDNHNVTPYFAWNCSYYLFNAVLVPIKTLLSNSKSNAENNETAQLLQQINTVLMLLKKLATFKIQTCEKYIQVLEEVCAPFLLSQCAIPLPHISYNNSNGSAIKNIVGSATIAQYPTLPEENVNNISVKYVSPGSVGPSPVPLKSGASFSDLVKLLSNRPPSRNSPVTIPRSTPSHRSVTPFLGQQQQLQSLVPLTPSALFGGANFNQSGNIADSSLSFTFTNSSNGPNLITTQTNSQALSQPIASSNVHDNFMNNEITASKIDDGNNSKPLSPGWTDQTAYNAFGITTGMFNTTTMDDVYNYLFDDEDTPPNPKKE
Sequence of zebrafish Thyroid Hormone Receptor beta (TRb), thrb (gene 30607) (Q9PVE4 whole entry, looked up, the tested form may be a part): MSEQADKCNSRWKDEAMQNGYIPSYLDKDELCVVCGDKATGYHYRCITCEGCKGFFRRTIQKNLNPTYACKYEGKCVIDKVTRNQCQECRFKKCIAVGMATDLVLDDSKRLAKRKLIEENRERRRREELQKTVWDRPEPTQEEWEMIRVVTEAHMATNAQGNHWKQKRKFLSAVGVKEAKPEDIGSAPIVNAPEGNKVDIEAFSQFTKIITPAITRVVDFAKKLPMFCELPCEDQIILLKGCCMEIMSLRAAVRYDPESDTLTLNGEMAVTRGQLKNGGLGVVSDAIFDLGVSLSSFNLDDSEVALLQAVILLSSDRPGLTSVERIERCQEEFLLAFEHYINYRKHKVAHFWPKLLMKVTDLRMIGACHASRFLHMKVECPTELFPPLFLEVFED
Sequence of human Thyroid hormone Receptor beta (TRb), THRB (gene 7068) (P10828 whole entry, looked up, the tested form may be a part): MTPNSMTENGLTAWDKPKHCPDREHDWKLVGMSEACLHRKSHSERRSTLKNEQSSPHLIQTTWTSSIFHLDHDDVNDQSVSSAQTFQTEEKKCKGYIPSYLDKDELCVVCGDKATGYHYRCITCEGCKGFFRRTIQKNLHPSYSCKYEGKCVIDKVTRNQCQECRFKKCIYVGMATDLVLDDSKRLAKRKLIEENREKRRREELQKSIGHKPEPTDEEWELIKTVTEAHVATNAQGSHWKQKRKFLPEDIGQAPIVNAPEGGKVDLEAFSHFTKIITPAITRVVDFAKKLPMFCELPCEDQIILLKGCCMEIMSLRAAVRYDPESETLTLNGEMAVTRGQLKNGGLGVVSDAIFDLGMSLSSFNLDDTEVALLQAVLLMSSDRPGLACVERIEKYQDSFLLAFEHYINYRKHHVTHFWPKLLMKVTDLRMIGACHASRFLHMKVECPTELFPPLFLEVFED
Sequence of mouse Peroxisome Proliferator-activated Receptor gamma (PPARg), Pparg (gene 19016) (P37238 whole entry, looked up, the tested form may be a part): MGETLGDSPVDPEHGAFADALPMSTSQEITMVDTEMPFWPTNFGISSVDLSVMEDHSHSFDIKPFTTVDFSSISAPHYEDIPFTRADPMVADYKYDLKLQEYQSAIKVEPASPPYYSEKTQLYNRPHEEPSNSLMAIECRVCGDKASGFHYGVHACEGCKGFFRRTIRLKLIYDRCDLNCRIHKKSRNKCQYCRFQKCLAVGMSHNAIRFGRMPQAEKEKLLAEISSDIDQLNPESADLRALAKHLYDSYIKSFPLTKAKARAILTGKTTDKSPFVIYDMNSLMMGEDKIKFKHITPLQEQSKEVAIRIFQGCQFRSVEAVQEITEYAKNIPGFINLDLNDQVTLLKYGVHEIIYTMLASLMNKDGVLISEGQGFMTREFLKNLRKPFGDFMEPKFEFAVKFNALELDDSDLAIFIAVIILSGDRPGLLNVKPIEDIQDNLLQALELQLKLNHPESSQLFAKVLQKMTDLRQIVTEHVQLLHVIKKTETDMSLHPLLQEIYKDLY
Sequence of Nuclear receptor subfamily 1 group I member 2 (Mus musculus) (O54915 whole entry, looked up, the tested form may be a part): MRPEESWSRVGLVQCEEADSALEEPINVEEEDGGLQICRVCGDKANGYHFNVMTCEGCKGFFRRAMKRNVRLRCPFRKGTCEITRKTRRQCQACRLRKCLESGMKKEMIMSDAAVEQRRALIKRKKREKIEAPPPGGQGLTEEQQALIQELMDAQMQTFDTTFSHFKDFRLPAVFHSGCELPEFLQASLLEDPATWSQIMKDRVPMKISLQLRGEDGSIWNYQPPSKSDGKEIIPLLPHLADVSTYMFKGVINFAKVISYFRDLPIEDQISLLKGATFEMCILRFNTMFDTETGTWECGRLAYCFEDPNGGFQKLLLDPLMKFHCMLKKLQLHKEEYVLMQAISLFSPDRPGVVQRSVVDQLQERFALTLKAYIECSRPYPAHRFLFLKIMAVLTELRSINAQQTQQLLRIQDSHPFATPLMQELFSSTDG

`O=C(c1ccccc1)c1ccc(O)cc1O`: the call in test [1], in test [2], in [3], in [4], in [5] and in test [6] was inactive. Further, the compound was called inactive in test [7], in test [8], in test [9], in [10], in test [11] and in test [12]. In addition, the compound was called inactive in [13] and in test [15]. Also, the concentration at half-maximal activity (AC50) in test [14] was 2.81 µM (active); in test [16] it was 10 µM (active).

As to `C[C@]12CC[C@H]3C(=CCc4cc(O)ccc43)[C@@H]1CCC2=O`, the compound was classed as inactive in test [3], in test [4], in [17], in test [9], in [10] and in test [11]. Besides, the result in test [12], in test [18] and in [13] was inactive. Moreover, the AC50 in test [14] was 0.0129 µM (active); in [16], 0.086 µM (active).

For orientation: AC50 means the midpoint of the concentration-response curve, whichever way the signal moves.

These data come from PubChem BioAssay (EPA / NIEHS).
